Measured values taken from PubChem BioAssay (NCI).
This is part of a sample that, as a whole, favours compounds with a hit. Of some 79,000 tested, about 15% had one in any assay. The source made the active and inactive calls. No stated cut-off is given here; in the data, active means growth inhibition above about 70%; inactive means the rest.

Experiments:
[1] = NCI Yeast Anticancer Drug Screen. Data for the rad50 strain (AID 155);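 further: 0% = growth of vehicle-only cultures of the same strain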; conditions: S. cerevisiae rad50 strain growth inhibition, active compounds read high
In short: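 Cells are treated with compound, grown, and their growth is then scored against vehicle-only cultures of the same repair-deficient yeast strain.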

[2] = NCI Yeast Anticancer Drug Screen. Data for the mec2-1 strain (AID 157); conditions: S. cerevisiae mec2-1 strain, active compounds read high
In short: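 Each compound was tested on mec2-1 yeast, a strain altered in DNA damage repair or cell cycle control. Growth inhibition is reported relative to vehicle.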

[3] = NCI Yeast Anticancer Drug Screen. Data for the sgs1 mgt1 strain (AID 161);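 further: 0% = growth of cultures given vehicle only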; conditions: S. cerevisiae sgs1 mgt1 strain, active compounds read high
In short: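 Mutant yeast exposed to compound; growth scored against vehicle-only wells.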

[4] = NCI Yeast Anticancer Drug Screen. Data for the cln2 rad14 strain (AID 165);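 further: 0% = growth equal to vehicle treated cultures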; conditions: S. cerevisiae cln2 rad14 strain, active compounds read high
In short: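 Test compounds were added to cln2 rad14 yeast cultures; inhibition of growth was then determined by comparison with vehicle treatment.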

[5] = NCI Yeast Anticancer Drug Screen. Data for the bub3 strain (AID 167); conditions: S. cerevisiae bub3 mutant strain, active compounds read high
In short: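 Part of a panel of yeast mutants defective in DNA damage repair or cell cycle regulation. Each strain is grown with compound, and inhibition is calculated relative to solvent-treated cultures.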

[6] = NCI Yeast Anticancer Drug Screen. Data for the mlh1 rad18 strain (AID 175); conditions: S. cerevisiae mlh1 rad18 strain growth inhibition, active compounds read high
In short: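 Inhibition values reflect reduced growth of mutant yeast versus vehicle-treated controls following compound exposure; the mutations affect DNA damage repair.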

[7] = at 5.0 µM (retest, dose inferred, filed as 0.5)
[8] = at 50.0 µM (retest, dose inferred, filed as 5.0)

Measured: growth inhibition

CC(=O)Nc1ccc(/C=C2/NC(=S)N(/C=C3\C(=O)Oc4ccccc4C3=O)C2=O)cc1
inactive: [1]; [7] -10% | [1]; [8] 50% | [2]; [7] -19% | [2]; [8] 60% | [3]; [7] -6% | [3]; [8] 29% | [4]; [7] -15% | [4]; [8] 64% | [5]; [7] -12% | [5]; [8] 36% | [5]; at 50.0 µM 67.2% | [6]; [7] -9% | [6]; [8] 44%
active: [1]; at 50.0 µM 70.7% | [2]; at 50.0 µM 76.5% | [3]; at 50.0 µM 78.7% | [4]; at 50.0 µM 86% | [6]; at 50.0 µM 76.2%

COc1ccc(/C=C2\CN(C)C/C(=C\c3ccc(OC)c(OC)c3OC)C2=O)c(OC)c1OC
active: [1]; [8] 96% | [1]; at 50.0 µM 85.4% | [2]; [8] 97% | [2]; at 50.0 µM 93.5% | [3]; [8] 98% | [3]; at 50.0 µM 92% | [4]; [8] 86% | [4]; at 50.0 µM 91.2% | [5]; [8] 96% | [5]; at 50.0 µM 95.8% | [6]; [8] 97% | [6]; at 50.0 µM 91.3%
inactive: [1]; [7] 27% | [2]; [7] 1% | [3]; [7] 7% | [4]; [7] 7% | [5]; [7] 14% | [6]; [7] -4%

Cc1ccccc1SCc1nc2ccccc2c(C)[n+]1[O-]
active: [1]; [8] 73% | [6]; [8] 89%
inactive: [1]; [7] -3% | [1]; at 50.0 µM 35.5% | [2]; [7] 4% | [2]; [8] 63% | [2]; at 50.0 µM 45.2% | [3]; [7] 9% | [3]; [8] 68% | [3]; at 50.0 µM 58.7% | [4]; [7] -1% | [4]; [8] 44% | [4]; at 50.0 µM 35% | [5]; [7] -1% | [5]; [8] 69% | [5]; at 50.0 µM 59% | [6]; [7] 42% | [6]; at 50.0 µM 59.9%

OC(c1ccccc1)(c1ccccc1)C(F)(Cl)Cl
inactive: [1]; [7] 1% | [1]; [8] 10% | [1]; at 50.0 µM 52.2% | [2]; [7] 0% | [2]; [8] 58% | [3]; [7] -4% | [3]; [8] 15% | [3]; at 50.0 µM 64.4% | [4]; [7] 1% | [4]; [8] 17% | [5]; [7] -14% | [5]; [8] 9% | [6]; [7] -2% | [6]; [8] 37% | [6]; at 50.0 µM 39.5%
active: [2]; at 50.0 µM 94.8% | [4]; at 50.0 µM 92.9% | [5]; at 50.0 µM 98.5%

Cn1c2c(c3ccccc31)CCN(CCN1CCN(c3ccccc3)CC1)C2=O
active: [1]; at 50.0 µM 71.9% | [3]; at 50.0 µM 79%
inactive: [1]; [7] 30% | [1]; [8] 31% | [2]; [7] 21% | [2]; [8] 29% | [2]; at 50.0 µM 43% | [3]; [7] 28% | [3]; [8] 37% | [4]; [7] 26% | [4]; [8] 24% | [4]; at 50.0 µM 60.6% | [5]; [7] 32% | [5]; [8] 43% | [5]; at 50.0 µM 67.5% | [6]; [7] 32% | [6]; [8] 35% | [6]; at 50.0 µM 59.8%

COc1ccc2c3c(c4cc(OC)c(OC)cc4c2c1)CN1CCC[C@H]1[C@@H]3O
active: [1]; [8] 99% | [1]; at 50.0 µM 89.4% | [2]; [8] 99% | [2]; at 50.0 µM 90.6% | [3]; [7] 97% | [3]; [8] 98% | [3]; at 50.0 µM 91.1% | [4]; [7] 90% | [4]; [8] 97% | [4]; at 50.0 µM 88.2% | [5]; [7] 95% | [5]; [8] 98% | [5]; at 50.0 µM 89.7% | [6]; [7] 98% | [6]; [8] 97% | [6]; at 50.0 µM 89.2%
inactive: [1]; [7] 19% | [2]; [7] 7%

C=CCNC(=O)c1ccccc1C(=O)O
inactive: [1]; [7] 2% | [1]; [8] 28% | [1]; at 50.0 µM 63.2% | [2]; [7] 1% | [2]; [8] 1% | [2]; at 50.0 µM 36.6% | [3]; [7] 0% | [3]; [8] 1% | [3]; at 50.0 µM 28.2% | [4]; [7] 2% | [4]; [8] 18% | [4]; at 50.0 µM 23.6% | [5]; [7] 4% | [5]; [8] 7% | [5]; at 50.0 µM 68.2% | [6]; [7] 3% | [6]; [8] 13% | [6]; at 50.0 µM 46.7%

CC(=O)CCCOC(C)=O
inactive: [1]; [7] 63% | [1]; at 50.0 µM 14.7% | [2]; [7] 22% | [2]; [8] 40% | [2]; at 50.0 µM -5.8% | [3]; at 50.0 µM 7.85% | [4]; [7] 10% | [4]; [8] 22% | [4]; at 50.0 µM 24.6% | [5]; [7] 62% | [5]; at 50.0 µM -0.55% | [6]; [7] 45% | [6]; at 50.0 µM 31.6%
active: [1]; [8] 78% | [3]; [7] 77% | [3]; [8] 78% | [5]; [8] 86% | [6]; [8] 75%

CC(C)(C)OC(=O)NCCNC(=O)CN(CC(=O)O)C1CCCCC1N(CC(=O)O)CC(=O)O (stereo not given)
active: [5]; [8] 75% | [6]; at 50.0 µM 74.5%
inactive: [1]; [7] -16% | [1]; [8] 59% | [1]; at 50.0 µM 50.4% | [2]; [7] -7% | [2]; [8] 52% | [2]; at 50.0 µM 62.3% | [3]; [7] 1% | [3]; [8] 46% | [3]; at 50.0 µM 61.6% | [4]; [7] -21% | [4]; [8] 46% | [4]; at 50.0 µM 15.9% | [5]; [7] 0% | [5]; at 50.0 µM 66.2% | [6]; [7] -10% | [6]; [8] 66%

CC(=O)N1C(c2[nH]c3ccccc3c2-c2ccccc2)CCN1c1ccccc1 (stereo not given)
inactive: [1]; [7] -12% | [1]; at 50.0 µM 64.1% | [2]; [7] -2% | [2]; [8] 51% | [2]; at 50.0 µM 54.7% | [3]; [7] 14% | [4]; [7] 7% | [4]; at 50.0 µM 69.9% | [5]; [7] -5% | [5]; at 50.0 µM 63.2% | [6]; [7] -9%
active: [1]; [8] 74% | [3]; [8] 87% | [3]; at 50.0 µM 83.2% | [4]; [8] 73% | [5]; [8] 87% | [6]; [8] 83% | [6]; at 50.0 µM 71%
